Experimental findings from ChEMBL document CHEMBL5308504, “Tm Shift (DSF) assay results for EUbOPEN Chemogenomics Library” (2023) are described below.

Experiment [1] addresses Bromodomain-containing protein 4 (Homo sapiens) (UniProt O60885). As to conditions: Compound concentration 20.0 uM, Protein concentration 2.0 uM, Result type QC Liability.
For experiment [2], the target named is T1, Transcription intermediary factor 1-alpha (Homo sapiens) (UniProt O15164).
T1 sequence (whole entry): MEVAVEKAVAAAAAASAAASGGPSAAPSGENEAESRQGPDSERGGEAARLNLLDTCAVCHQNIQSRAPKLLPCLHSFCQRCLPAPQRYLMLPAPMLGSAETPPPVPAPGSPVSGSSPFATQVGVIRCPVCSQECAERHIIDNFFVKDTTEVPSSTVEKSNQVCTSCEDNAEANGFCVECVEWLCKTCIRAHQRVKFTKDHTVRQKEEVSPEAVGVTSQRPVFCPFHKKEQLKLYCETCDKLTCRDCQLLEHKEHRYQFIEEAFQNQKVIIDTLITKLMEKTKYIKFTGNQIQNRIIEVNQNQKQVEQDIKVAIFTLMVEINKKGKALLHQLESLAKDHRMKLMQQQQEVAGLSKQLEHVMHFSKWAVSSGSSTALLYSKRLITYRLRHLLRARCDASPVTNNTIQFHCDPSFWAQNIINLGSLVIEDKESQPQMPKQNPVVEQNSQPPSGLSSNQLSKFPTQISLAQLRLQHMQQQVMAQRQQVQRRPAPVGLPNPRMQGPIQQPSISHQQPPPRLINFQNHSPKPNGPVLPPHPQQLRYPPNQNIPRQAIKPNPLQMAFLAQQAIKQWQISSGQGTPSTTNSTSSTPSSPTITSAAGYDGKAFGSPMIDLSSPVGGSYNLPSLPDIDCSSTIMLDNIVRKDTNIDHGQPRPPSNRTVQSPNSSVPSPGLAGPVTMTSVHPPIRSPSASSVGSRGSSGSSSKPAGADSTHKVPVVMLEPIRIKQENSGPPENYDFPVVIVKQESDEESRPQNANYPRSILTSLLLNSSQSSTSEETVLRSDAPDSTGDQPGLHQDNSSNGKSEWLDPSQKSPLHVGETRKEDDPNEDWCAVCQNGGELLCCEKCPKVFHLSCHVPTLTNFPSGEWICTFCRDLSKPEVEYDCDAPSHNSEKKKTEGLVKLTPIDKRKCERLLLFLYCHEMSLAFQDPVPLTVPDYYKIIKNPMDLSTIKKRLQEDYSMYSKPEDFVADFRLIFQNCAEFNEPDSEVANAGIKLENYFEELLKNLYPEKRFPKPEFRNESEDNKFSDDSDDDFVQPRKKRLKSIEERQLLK
The conditions noted are these: Compound concentration 20.0 uM, Protein concentration 2.0 uM, Result type QC Liability.

SMILES strings stand for the structures. Where “and” joins values, the source holds several entries; their conditions need not be identical. Equal entries are not always repeated.

In general, ΔTm refers to the change in melting temperature against a reference sample. Turning to `Cc1cc(OC2CCS(=O)(=O)CC2)cc(C)c1-c1cccc(COc2ccc(C(=O)O)c(F)c2)c1`, the figures for the thermal shift (ΔTm) in experiment [1] and in experiment [2] were -3.26 °C and -2.6 °C, respectively.
Regarding `CC(C)(C)c1cnc(CSc2cnc(NC(=O)C3CCNCC3)s2)o1`, the shift in melting temperature (ΔTm) in experiment [1] is 0.24 °C; in experiment [2] it was -1.61 °C.
Consider `Cn1cc(-c2ccc(N(C(=O)NCc3ccccc3)[C@H]3CC[C@H](Nc4ccc(C#N)cn4)CC3)cc2)ccc1=O`, for which the ΔTm in experiment [1] was -0.82 °C; in experiment [2], -1.6 °C.
In the case of `COc1cc(-c2cncc(-c3ccc(N4CCN(C(C)C)CC4)cc3)c2C)cc(F)c1C(=O)N1CCCC1`, the values for the thermal shift (ΔTm) in experiment [1] and in experiment [2] were -3.15 °C and -3.48 °C, respectively.
For `Cn1cc(NC(=O)c2ccc3nc4n(c3c2)CCCNC4=O)nc1C(=O)NC1CCCC1` the same measures were -1.16 °C and -2.92 °C.
On to `Cc1nccn1-c1ccc(Sc2cccc(C3(C(N)=O)CCOCC3)c2)cc1`, for which the ΔTm is -0.68 °C in experiment [1] and -1.02 °C in experiment [2].
On to `CCc1cnn2c(NCc3ccc[n+]([O-])c3)cc(N3CCCCC3CCO)nc12` (stereo not drawn), for which the ΔTm in experiment [1] is -0.63 °C; in experiment [2], -2.72 °C.
On to `CN(C)[C@H]1CCN(c2cc(C(F)(F)F)c(C#N)c(Nc3cccc(CCC(=O)O)c3)n2)C1`, for which the ΔTm in experiment [1] is -0.8 °C; in experiment [2] it was 0.26 °C.
For `Cc1ccc(-c2cn3nc(C(=O)NC4(c5ccc(F)cc5)CN(C)C4)c(C(C)C)c3c(=O)[nH]2)cc1C` the same measures were -24.1 °C and 0.46 °C.
For `COc1ccc(C(=O)N[C@H](C)c2cccc(C(=O)Nc3nc4c(s3)CN(C)CC4)c2)cc1C` the same measures were -1.18 °C and -2.54 °C.
As for `O=C(O)c1cc2cc(Cc3cccnc3)ccc2o1`, the ΔTm in experiment [1] was -1.5 °C; in experiment [2] it was -0.74 °C.
For `COc1cccc(Cn2cc(C(=O)Nc3ccc(C)c(S(=O)(=O)N4CCOCC4)c3)c(-c3ccc(C)cc3)n2)c1` the same measures were 1.27 °C and 4.1 °C.
For `COc1ccc(-c2cc3c(C)nc(N)nc3n([C@H]3CC[C@H](OCCO)CC3)c2=O)cn1` the same measures were -0.11 °C and -2.05 °C.
For `O=C(O)c1ccc2c(c1)nc(NCc1ccccc1)c1ncncc12` the same measures were -2.21 °C and 0.06 °C.
For `COc1nc2ccc([C@@](O)(c3ccccc3)C3CCN(C(C)=O)CC3)cc2c(Cl)c1Cc1ccc(-n2cccn2)cc1`, the ΔTm in experiment [1] is -3.41 °C; in experiment [2], -0.87 °C.
As to `COc1cc(F)ccc1-c1cc(Nc2cc(CS(C)(=N)=O)ccn2)ncc1F` (stereo not drawn), the thermal shift (ΔTm) in experiment [1] was 0.98 °C; in experiment [2] it was -2.98 °C.
In the case of `NS(=O)(=O)c1ccc(Nc2nc(OCC3CCCCC3)c3nc[nH]c3n2)cc1`, the shift in melting temperature (ΔTm) was 0.59 °C in experiment [1] and -0.84 °C in experiment [2].
As for `Cc1ncsc1-c1ccc(CNC(=O)[C@@H]2C[C@H](O)CN2C(=O)[C@@H](NC(=O)C2(F)CC2)C(C)(C)C)c(OCCOc2ccc(CN3CCN(c4cc(-c5ccccc5O)nnc4N)CC3)cc2)c1` (relative stereo), the results for the thermal shift (ΔTm) in experiment [1] and in experiment [2] were 14.5 °C and 1.57 °C, respectively.
For `COc1c(OCCCN2CCOCC2)ccc2c1N=C(NC(=O)c1cnc(N)nc1)N1CCN=C21` the same measures were -0.74 °C and -2.86 °C.
Regarding `FC(F)c1cncc(-c2ccc3ncc4nnc(C5=CCCOCC5)n4c3c2)c1`, the values for the ΔTm in experiment [1] and in experiment [2] were -0.98 °C and 0.23 °C, respectively.
For `CCCN1CCC(C#N)(NC(=O)[C@H](CC(C)(C)C)NC(=O)N2CCOCC2)CC1` the same measures were -0.48 °C and 0.46 °C.
For `CCN(C(=O)c1cc(F)ccc1Oc1cncnc1N1CC2(CCN(C[C@H]3CC[C@H](NS(=O)(=O)CC)CC3)CC2)C1)C(C)C`, the results for the thermal shift (ΔTm) in experiment [1] and in experiment [2] were -1.64 °C and -1.14 °C, respectively.
As to `Cc1ccccc1Oc1cc(-n2c(=O)cc(C(F)(F)F)[nH]c2=O)c2ccccc2c1Cl`, the values for the shift in melting temperature (ΔTm) in experiment [1] and in experiment [2] were -1.47 °C and -0.87 °C, respectively.
For `O=S(=O)(Nc1ccc(C(O)(C(F)(F)F)C(F)(F)F)cc1)c1cccs1` the same measures were -2.9 °C and -0.69 °C.
As to `CC1(C)C[C@@H]1C(=O)N/C(=C\CCCCSC[C@H](N)C(=O)O)C(=O)O`, the thermal shift (ΔTm) in experiment [1] was -2.05 °C; in experiment [2], -0.56 °C.
For `CC1(C)Oc2ncnc(N)c2N=C1c1ccc([C@H]2CC[C@H](CC(=O)O)CC2)cc1` the same measures were -1.69 °C and -0.57 °C.
As to `Cc1[nH]nc(C(F)(F)F)c1Cc1sc2c(c1C(=O)N1C[C@](C)(O)CO1)c(=O)n(C)c(=O)n2C(C)C`, the shift in melting temperature (ΔTm) in experiment [1] was -1.28 °C; in experiment [2] it was -0.8 °C.
For the compound `CN[C@@H](C)C(=O)N[C@H]1CN(C(=O)CC(C)C)CC[C@H]2CC[C@@H](C(=O)NC(c3ccccc3)c3ccccc3)N2C1=O`, the shift in melting temperature (ΔTm) in experiment [1] is -2.41 °C; in experiment [2] it was -2.26 °C.
With `COc1cc(Cl)c(C(=O)N[C@@H](CN[C@H]2CC[C@@H](N)CC2)Cc2ccc(C#N)cc2)cc1-c1ccc(CN[C@H](C)c2ccc(C)cc2)o1`, the shift in melting temperature (ΔTm) is -1.12 °C in experiment [1] and -2.42 °C in experiment [2].
For `COc1cc2c(NC3CCN(C(C)C)CC3)nc(C3CCCCC3)nc2cc1OCCCN1CCCC1` the same measures were -2.43 °C and -2.96 °C.
Take `CC(C)(O)[C@H](F)CN1Cc2cc(NC(=O)c3cnn4cccnc34)c(N3CCOCC3)cc2C1=O`: the ΔTm in experiment [1] is -0.35 °C; in experiment [2], -2.63 °C.
With `COc1cc(OC)cc(-c2cc3cnc(N)nc3nc2NC(=O)NC(C)(C)C)c1`, the ΔTm in experiment [1] was -2.72 °C and 0.27 °C; in experiment [2], -2.2 °C and -1.8 °C.
For the compound `CC(C)N(CCCCOCC(=O)O)c1cnc(-c2ccccc2)c(-c2ccccc2)n1`, the ΔTm in experiment [1] was -1.87 °C; in experiment [2] it was -0.66 °C.
For `NC1(c2ccc(-c3nc4c(O)ccnn4c3-c3ccccc3)cc2)CCC1` the same measures were -0.63 °C and -1.89 °C.
